The test system of this experiment is VDR:RXRa (NR concentration 270 nM, RXRa partner concentration 90 nM). The experiment is described as follows: PBM binding z-score (relative to random genomic background probes); higher = stronger binding; sequences stand for … in GC…GCGATTGACAGCGTAGAATGAAGG
As for the experimental part: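 Protein-binding microarray (Agilent 4x180K custom design, double-stranded 60-nt probes: 5' GC cap, 34-nt variable region, 24-nt constant primer region; full probe sequence given). Purified or IVT nuclear receptor:RXRα heterodimers (3:1 NR:RXRα, mostly 270:90 nM) or homodimers were incubated for 1 h in PBS with 2% milk and no ligand, then detected with Alexa488 antibodies. Fluorescence from o1-orientation probes (~5 replicates averaged) was converted to z-scores against 500 random hg19 background probes. Variable regions are seed direct-repeat (DR0–DR5) sites, all their single-nucleotide variants and half-site ablations.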
On to CTACCAAGGTGAAAAAGGTCGTTGATTACTATTC, for which the PBM binding z-score worked out at 4.09. In the case of AGAACGAGGGCAATGCGTTGATAGCACGGGTGGC, the PBM binding z-score was determined as 1.16.

Regarding CCAGATAGGTGAAAGGTAACTCAGTCTGGTACGC, the PBM binding z-score was 0.921. As to GATACAGGGTCAGCTAGAGGCCAGGGTATGGAAA, the PBM binding z-score turned out to be 3.14. As for TAGCCTAGGTCATTCAGGGGCCAGTAAAGAAAGC, the figure is 3.21; as for GCTGCTGGGTCAACTGATGGTCAGCTAAAGCTCG, 1.82; as for GCAGACAGGTGAAACGCAGGTCACTCAGGGTGGC, 2.28.

CCGATTGGGGCATAAGGTTACCATAAGCCAGCCC showed a PBM binding z-score of 0.31. In turn, CCTTACGGGTCAAGGATATAGCACGGGTGGTACG returned a PBM binding z-score of 2.65. Consider CTCGAAAGGTCGTGCTCAGGTGAGTAAACCAAAC, for which the PBM binding z-score amounted to 2.99. The sequence CTGCCTAGGTCAGGGCCAGTATAGGAGGAACGTT displayed a PBM binding z-score of 0.0608. As for CCTTTCGGGTCAAGGTTATAGCACGGGTGGTACG, the figure is 3.79.

The sequence AATACAGGGTCACTATGCCAGAGTAGGTACGAAT gave a PBM binding z-score of 3.91. In turn, AATACTGGGTCATCGTAGGCCAGAGTACGCACAG had a PBM binding z-score of 2.49. To CGTCCAAGGTCAGCAGGGCAGTGAAAGCGACGTG belongs 2.87; to AGCACGAGGGCACGCTGAGTTGATAGCAGAGTAG, 2.17. Consider CCTAGCAGGCCAGAGTCACTCAAGCATTTCGCTT, for which the PBM binding z-score is -0.665. As for CCTACTGGGCCAAGGTCATGGATCAGTCAAAGCA, the figure is 3.05; as for CCTATTAGGTGACCATAAGGGCAACCGAAGCTCG, 0.646; as for CCTGCTAGGTCATGGTAAGCTAATCTACAGTATG, 1.49. As for GCTAGCAGGCCGTTTGGGTCACTCAATGACGGGC, the figure is 0.00602; as for ACATGTAGGTTACATCCGGGTCATTCAGGCTATG, 4.11. To GCTAGCAGGCCATTTGGGTGACTCAATGACGGGC belongs -0.749; to TGAAAGAGGTTAAAGATCAGGGAACGTGGCGTCG, 1.82. As to CGAACGAGGGCATGAGTTGATACCAAATGCCGAT, the PBM binding z-score was found to be 1.83.

On to TAGCCTAGGTCATGGGCCAGTCTACCACGCGAAC, for which the PBM binding z-score worked out at 1.82. As for TCATATAGGTAAAGCTGAAAGTCGAACGATATGA, the figure is 0.186.

As to ATCTCTAGGTAAAAGTTCACTGAATCCCGAGGAT, the PBM binding z-score was determined as 2.58. TCGAGCAGGTTAGTCGGGGCATTCAGCCAACATA had a PBM binding z-score of 2.09. As for TCGAGTAGGTTACCAATGGGGCATTTAGCTTTCT, the figure is 0.185; as for GCAGACAGGTGAAACTCAGGTAACTCAGGGTGGC, -0.101; as for CCGTACGGGTCACTCCAGGTTATAGCATCGGAGT, 4.39.

As for CCTAGTTGGGCAAGGTCACACACGCTATAGGTAC, the PBM binding z-score was 3.84. To GGAAGGAGGGCATTCGAGTTGATAGCATGGCGAT belongs 2.46; to TCGAGTAGGTTACCAATGGGGCATTCAACTTTCT, 0.521.

Sequence GTTACAGGGTCAGCTAGAGGCCAGAGTATGGAAA showed a PBM binding z-score of 3.39.

For the sequence CGTCCAAGGTCAGAGAGGTCAGGGAATGCCGAGT, the PBM binding z-score stood at 7.31. TTACCAAGGTGAAAGGGCGTTGATGCACGCCTTG: the PBM binding z-score is 0.61. As for CGAACTAGGTCAAGTACAGTGAATCTCCGCACGC, the figure is 2.02. CTACCAAGATGAACAAGGTCGTTGATTACTATTC came in with a PBM binding z-score of 2.52.

Values taken from the supplement of paper PMC6555819.
